hgDAF12 agonist: activates the H. glycines DAF-12 receptor ligand-binding domain; AID 687014; actives 1.8% (n = 370,000); HEK293 GAL4-hgDAF12 UAS-luciferase reporter, agonist luminescence; normalized to butyrate control; activation, % at 6.8 µM;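 active = activation above a cutoff set at the mean of all screened compounds plus 3 SD, cut at about 10% in these data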;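 note: 0% = DMSO wells and 100% = sodium butyrate wells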
hcDAF-12 act: H. contortus DAF-12 activation, primary screen; HEK293 hcDAF-12 lit1-tk-luc reporter, luminescence; 0% DMSO, 100% Δ7-dafachronic acid; activation, % at 6.8 µM; actives 1.4% (n = 370,000); AID 652067;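 active = activation above the mean of all tested compounds plus 3 SD, cut at about 5.5% in these data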;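 note: 100% = response to 3 µM Δ7-dafachronic acid high control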
DAX1 StAR inh: inhibitors of DAX1 repression of SF-1 activated StAR promoter; HEK293T StAR-luciferase reporter, SF-1/DAX-1 repression relief; actives 1.1% (n = 370,000); inhibition, % at 6.8 µM; AID 652010;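 active = inhibition above the mean over all tested compounds plus 3 SD, cut at about 3.6% in these data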;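 note: 0% = DAX-1 cells with DMSO and 100% = cells lacking DAX-1 with DMSO; higher inhibition means more luminescence from relief of DAX-1 repression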
SMARCA2 act: increases SMARCA2 function in MMTV reporter cells. activation, % at 9.1 µM. MG213 cells, MMTV-luciferase reporter, dexamethasone, overnight. AID 652017. actives 1% (n = 370,000); in the data active = activation above about 7.8%;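 note: 0% = vehicle wells and 100% = reference activator wells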
ssDAF-12 act: activates DAF-12 receptor from parasite S. stercoralis | HEK293 ssDAF-12/GRIP1 lit1-tk-luc reporter, luminescence; % of 3 µM dafachronic acid response | activation, % at 6.8 µM | actives 1% (n = 370,000) | AID 652126;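 active = activation above the mean over all tested compounds plus 3 SD, cut at about 0.9% in these data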;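 note: 0% = DMSO-only wells and 100% = 3 µM delta7-dafachronic acid wells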
DAX1 conf: confirmation of human DAX1 (NR0B1) inhibitors; shares compounds with DAX1 StAR inh; HEK293T StAR-promoter luciferase reporter, SF-1/DAX-1 repression; inhibition, % at 6.8 µM; actives 87% (n = 2,400); AID 652134;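 active = inhibition above the average of every tested compound plus 3 SD, cut at about 3.8% in these data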;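 note: 0% = DAX-1 cells with DMSO and 100% = no DAX-1 control cells with DMSO; active compounds raise luminescence by relieving repression of the StAR reporter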
SF1 mutant ctr: nonselective inhibitor or artifact in SF-1 mutant DAX1 counter-screen; shares compounds with DAX1 StAR inh; AID 652136; inhibition, % at 6.8 µM; actives 78% (n = 2,400); HEK293 StAR-luciferase, SF-1 AF2 mutant, luminescence;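 active = inhibition above the mean of all tested compounds plus 3 SD, cut at about 3% in these data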;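 note: 0% = DAX-1 transfected cells with DMSO and 100% = cells without DAX-1 with DMSO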
SMARCA2 act conf: SMARCA2 activation, confirmation screen; MG213 cells, MMTV-luciferase with dexamethasone, luminescence, overnight; MG213 cells expressing E1A, Rb sequestered; DMSO wells 0%, reference activator 100%; shares compounds with SMARCA2 act; actives 30% (n = 3,500); AID 652260; activation, % at 9.1 µM;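 active = activation above its plate's cutoff, the mean activation of tested wells plus 3 SD, cut at about 7.9% in these data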
GAL4-VP16 Luc: GAL4-VP16 reporter activation counter-screen; shares compounds with SMARCA2 act; HEK293 GAL4-VP16 pG5luc reporter, luciferase luminescence; scaled: DMSO wells 0%, SAHA wells 100%; activation, % at 9.1 µM; actives 41% (n = 3,500); AID 686939;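 active = activation above the solvent-only control well mean plus 3 SD, averaged across control plates, cut at about 5.2% in these data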
LXR ag: counter-screen for hcDAF-12 agonists: agonists of human LXR-beta; HEK293 Gal4-LXR tk-luc reporter, luminescence, 24 h; normalized: DMSO 0%, positive control 100%; 3,400 tested, under 10 active; activation, % at 6.8 µM; shares compounds with hcDAF-12 act;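 active = mean percent activation of the reporter above a cutoff set as the average over tested compounds plus their standard deviation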
Target sequence (P55055 whole entry, looked up, the tested form may be a part): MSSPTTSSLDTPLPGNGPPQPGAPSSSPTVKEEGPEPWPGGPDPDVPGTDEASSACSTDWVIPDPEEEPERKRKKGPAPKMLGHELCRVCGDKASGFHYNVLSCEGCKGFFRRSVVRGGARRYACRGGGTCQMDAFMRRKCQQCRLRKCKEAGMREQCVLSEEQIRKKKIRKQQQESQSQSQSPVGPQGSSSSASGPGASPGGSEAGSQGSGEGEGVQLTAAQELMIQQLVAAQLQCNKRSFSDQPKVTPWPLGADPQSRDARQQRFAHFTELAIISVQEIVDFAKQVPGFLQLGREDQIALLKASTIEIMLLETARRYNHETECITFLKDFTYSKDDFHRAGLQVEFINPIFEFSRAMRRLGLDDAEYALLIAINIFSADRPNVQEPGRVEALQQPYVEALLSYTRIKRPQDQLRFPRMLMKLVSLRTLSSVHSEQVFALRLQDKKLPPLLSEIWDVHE
hcDAF12 ag: hcDAF-12 agonism, confirmation assay; shares compounds with hcDAF-12 act; HEK293 hcDAF-12 lit1-tk-luc reporter, luminescence; % of Δ7-dafachronic acid response; activation, % at 6.8 µM; actives 61% (n = 3,400); AID 743032;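 active = mean activation across triplicate tests above the threshold derived from the earlier primary screen, cut at about 5.5% in these data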;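 note: 0% = DMSO only wells and 100% = 3 µM Δ7-dafachronic acid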
* marks the source's active call; other numbers are inactive results; / = no result shown. Most compounds without a hit are left out; they make up all but 4.2% or so of the library.

SMILES	hgDAF12 agonist	hcDAF-12 act	DAX1 StAR inh	SMARCA2 act	ssDAF-12 act	DAX1 conf	SF1 mutant ctr	LXR ag	hcDAF12 ag	others
CC(C)Nc1nnc(SCC(=O)Nc2ccc3c(c2)C(=O)c2ccccc2C3=O)s1	6	1	1	4	-2	/	/	/	/
O=C(NC1=NCCS1)c1cc2ccccc2o1	11*	7.0*	5.3*	1	1	11*	7.2*	1	6.2*
Fc1ccccc1/C=C/c1ccc2ccccc2n1	15*	20*	5.8*	4	2.2*	14*	3.5*	1	13*
CCc1ccc(NCc2nc3ccccc3c(=O)[nH]2)cc1	15*	11*	5.1*	8.3*	2.4*	14*	9.3*	1	7.6*	SMARCA2 act conf=11*;GAL4-VP16 Luc=14*
CC(=O)Nc1c(I)c(NC(C)=O)c(I)c(C(=O)O)c1I	0	-1	1	-1	-1	/	/	/	/
N#C/C(=C\c1ccc[nH]1)C(=O)Nc1ccccc1F	12*	12*	7.4*	2	4.3*	9.5*	7.0*	1	8.6*
Cc1nc(Nc2ccccc2F)c2oc3ccccc3c2n1	5	1	0	5	-1	/	/	/	/
COC(=O)CNc1c(-c2ccccn2)nc2ccc(Br)cn12	10	7.8*	4.9*	3	1	12*	6.2*	1	6.2*
CC1CN(S(=O)(=O)c2cccc(C(=O)N(C)C3CCCCC3)c2)CC(C)O1 (stereo unspecified)	-4	-1	-4	-5	-2	/	/	/	/
Fc1ccc(-c2cn3cc(C(F)(F)F)cc(Cl)c3n2)cc1	12*	19*	6.0*	6	3.7*	17*	8.8*	2	22*
COc1cccc(S(=O)(=O)N2C[C@H](O)COC[C@H]3O[C@@H](CC(=O)N4CCN(C)CC4)CC[C@@H]32)c1	-2	0	0	-5	-1	/	/	/	/
COc1c(C(=O)Nc2nnc(C3CC3)s2)csc1Cl	10	8.1*	7.0*	5	2.1*	6.2*	9.1*	1	9.5*
O=c1[nH]c(=O)n([C@H]2C[C@H](O)[C@@H](CO)O2)cc1Br	38*	8.8*	13*	3	-1	14*	5.5*	0	12*
N/C(=N\OC(=O)COc1ccccc1Cl)c1ccccn1	10	6.9*	5.9*	6	1.1*	12*	8.5*	1	8.0*
CC(C)c1[nH]nc2c1C(c1ccc(F)cc1)NC2=O (stereo unspecified)	-2	-1	1	2	-1	/	/	/	/
CCOC(=O)N1CCN(S(=O)(=O)c2ccc(C(=O)Nc3nc4ccccc4s3)cc2)CC1	-1	2	0	-2	-1	/	/	/	/
COc1cccc(-c2nc(-c3ccccc3)no2)c1	19*	9.4*	3.8*	8.8*	2.0*	/	/	2	15*	SMARCA2 act conf=8.4*;GAL4-VP16 Luc=14*
CCOC(=O)c1cc(-c2cccc(O)c2)oc1C	14*	9.8*	6.2*	6	3.3*	3.8*	3.2*	1	13*
O=C(NCc1ccccc1)[C@@H]1CCCN1C(=O)[C@H]1CCCN1C(=O)c1c(F)cccc1F	0	1	-1	-5	-1	/	/	/	/
O=C(NNC(=S)Nc1ccccc1)c1cccc(Br)c1	3	3	3	4	0	/	/	/	/
Cc1ccc(NC(=O)c2oc3ccccc3c2C)nc1	13*	8.5*	8.2*	2	3.3*	8.4*	5.5*	1	16*
COc1ccc(S(=O)(=O)N2CCCc3nc(-c4ccc(F)cc4)ccc32)cc1	0	0	0	-4	-1	/	/	/	/
COc1ccc2oc(C(=O)OCC(=O)NCCc3ccccc3)c(C)c2c1	3	0	0	-3	-1	/	/	/	/
Nc1nn2cc(-c3ccccc3)nc2c2ccccc12	21*	19*	11*	2	6.0*	19*	10*	2	21*
O=C(Nc1nc2ccccc2[nH]1)c1ccc(Br)o1	17*	11*	6.0*	0	1.4*	7.9*	5.2*	1	7.4*
SMILES	hgDAF12 agonist	hcDAF-12 act	DAX1 StAR inh	SMARCA2 act	ssDAF-12 act	DAX1 conf	SF1 mutant ctr	LXR ag	hcDAF12 ag	others
CCC[C@H]1[C@@H](OC(=O)NCc2cccnc2)CC[C@@]23CCCN2C(=O)CCC[C@@H]13	-1	-3	/	/	0	/	/	/	/
Cc1nc2ccc(NC(=O)c3cc(F)cc(F)c3)cc2c(=O)[nH]1	-1	1	0	-5	-1	/	/	/	/
Fc1ccc(-c2nnc(NC3=NCCCCC3)o2)cc1	-4	2	0	-2	-2	/	/	/	/
COc1ccc(S[C@]2(C(=O)N3CCN(C(C)=O)CC3)CC(=O)N(C(=O)C3CC3)[C@@H]2c2ccc(OC)cc2)cc1	-2	-2	-2	-2	0	/	/	/	/
O=C(Nc1ccccc1C(=O)N/N=C/c1ccco1)c1ccccc1Cl	0	1	0	3	-1	/	/	/	/
Cc1ccc(CSc2nc3ccncc3[nH]2)cc1	18*	11*	13*	0	1.4*	16*	9.6*	2	10*
Cc1ccc2oc(C(=O)Nc3cc(C)on3)c(C)c2c1	11*	11*	5.5*	9.4*	2.5*	13*	8.0*	2	14*	SMARCA2 act conf=8.2*;GAL4-VP16 Luc=8.0*
CN1/C(=C\C(=O)c2cccs2)Sc2ccccc21	17*	21*	4.6*	8	2.9*	10*	7.0*	2	21*
CC(=O)C1=C(C)N(Cc2ccc(Br)cc2)C(=S)NC1c1cccc(Cl)c1 (stereo unspecified)	2	-1	-1	-5	-1	/	/	/	/
CC(=Nc1ccc(C)cc1)c1sc2ccccc2c1O	15*	11*	5.3*	5	2.2*	13*	4.3*	2	13*

High-throughput results: PubChem, The Scripps Research Institute Molecular Screening Center
